This is a sample that favours compounds with a hit; in the whole collection about 7.6% have one here.
RORg inh: blocks mouse ROR gamma transcriptional activity; P51450; Potency, µM (highest dose often 53.6 µM), inactives show at the top dose activity change, negative = inhibition, usual class: inhibitors; 310,000 compounds, 5.4% hits; Drosophila S2 Gal4-RORgamma UAS-luciferase reporter, 20 h; note: potency is the fitted concentration of half-maximal effect; % is set by controls: 0 for no effect and ±100 for the full control effect; nearly all actives have a fitted effect of over 60% in size
Target sequence (P51450 whole entry, looked up, the tested form may be a part): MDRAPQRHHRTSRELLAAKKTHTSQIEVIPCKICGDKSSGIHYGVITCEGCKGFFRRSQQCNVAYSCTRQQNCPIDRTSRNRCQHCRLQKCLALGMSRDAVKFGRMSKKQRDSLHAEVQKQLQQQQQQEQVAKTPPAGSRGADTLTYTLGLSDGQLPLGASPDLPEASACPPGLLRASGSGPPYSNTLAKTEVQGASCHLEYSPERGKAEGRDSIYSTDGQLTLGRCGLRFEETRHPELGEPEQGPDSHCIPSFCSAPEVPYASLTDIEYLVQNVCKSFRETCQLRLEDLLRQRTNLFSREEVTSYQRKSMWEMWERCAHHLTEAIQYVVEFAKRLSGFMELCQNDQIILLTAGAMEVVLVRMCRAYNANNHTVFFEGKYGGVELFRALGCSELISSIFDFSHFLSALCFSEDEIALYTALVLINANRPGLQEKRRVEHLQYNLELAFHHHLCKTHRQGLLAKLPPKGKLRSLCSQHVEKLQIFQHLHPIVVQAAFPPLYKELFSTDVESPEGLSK
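Using a luciferase readout, inhibitors were identified by reduced reporter activity in Drosophila cells coexpressing a copper-inducible Gal4–ROR gamma fusion and UAS-driven Photinus luciferase, incubated 20 hr after 700 uM copper sulfate.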
ELG1 repair inh: inhibitors of ELG1-dependent DNA repair in HEK293T cells. HEK293T ELG1-luciferase reporter, luminescence, 16 h; DNA damage induced by 5-fluorouridine. Potency, µM (titrated, usually from 46.1 µM), for the others: at the top dose activity change, negative = inhibition, actives largely listed as inhibitors. 330,000 compounds, 2.3% hits. AID 504467; note: potency is the fitted concentration of half-maximal effect; % is set by controls: 0 for no effect and ±100 for the full control effect; nearly all actives have a fitted effect of over 55% in size
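Reporter activity after DNA damage by 5-fluorouridine is monitored. Compound-treated cells incubate 16 hr at 37 °C, then ONE-Glo is added for 30 min before luminescence reading.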
BRCA1 expr up: BRCA1 expression activation. MCF7-BRCA1-FFLuc reporter, luminescence, 48 h; response scale: scaled: vehicle 0%, 10 µM genistein 100%. Potency, µM (titrated, usually from 46.1 µM), without a hit: at the top dose activation, most hits filed as activators. 380,000 compounds, 1.1% hits; note: potency is the fitted concentration of half-maximal effect; nearly all actives have a fitted effect of over 80% in size
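MCF7-BRCA1-FFLuc cells, 2000/well in phenol-red-free MEM, attached 2 h then treated 48 h at 37 C. Luciferase luminescence read 15 min after reagent; normalized to genistein maximum activation (10microM) and DMSO, concentration-response fitted.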
Gal4-VP16 FLuc: inhibits Gal4-VP16 luciferase reporter, ROR gamma counter-screen; Potency, µM (titrated, usually from 53.6 µM), without a hit: at the highest dose activity, negative = inhibition, actives largely listed as inhibitors; 310,000 compounds, 3.5% hits; AID 2546; Drosophila S2 Gal4-VP16 UAS-luciferase, luminescence, 20 h;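 note: Gal4-VP16 expression switched on by copper sulfate through the metallothionein promoter; potency is the fitted concentration of half-maximal effect; % is set by controls: 0 for no effect and ±100 for the full control effect; nearly all actives have a fitted effect of over 50% in size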
p53 reactivator: mutant p53 re-activation in reporter cells; H1299 p53-A138V BP100-luciferase reporter, luminescence, 24 h; Potency, µM (top dose mostly 92.2 µM), for inactives: at the highest dose activity change, positive = activation, hits mostly activators; 320,000 compounds, 0.063% hits; AID 504706; note: potency is the fitted concentration of half-maximal effect; % of control where 0% means no effect; nearly all actives have a fitted effect of over 45% in size
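p53-null H1299 cells stably carrying temperature-sensitive p53-A138V and a BP100-luciferase reporter were pinned with compounds (4-point, 1:5 series) and held 24 hrs at 37 deg C. Luminescence was read 10 min after detection reagent.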
Giardia killer: kills Giardia lamblia. Giardia lamblia trophozoite viability. activity change, % at 7.66 µM, hits read low. 340,000 compounds, 0.15% hits; in the data active = activity change below about -80%; inconclusive = between about -30% and that limit;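 note: parasites exposed to compound for two days anaerobically before the ATP read; % is set by controls: 0 for no effect and ±100 for the full control effect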
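Giardia trophozoites, 100 cells per well, were exposed to compounds for 48 hrs at 37 deg C under anaerobic conditions; viability was then read as ATP content by bioluminescence after 15-30 min at room temperature.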
* hit, by the source's call; ? = inconclusive; nt = no result given; [ ] = remark or other dose. Unless noted, calls come from the whole dose curve; as a rule, active = well fitted curve in the direction sought with a large enough effect; inconclusive = small, poorly fitted or top-dose-only effect, or another doubt; inactive = no such curve, though single readings can be large; an effect the other way counts as inactive or inconclusive.

SMILES | RORg inh | ELG1 repair inh | BRCA1 expr up | Gal4-VP16 FLuc | p53 reactivator | Giardia killer
C/C(=N\Nc1nc(N)cc(Cl)n1)c1cccc(N)c1 | 23% | ? | ? | -8% | 17% | 0
Cc1ccc([N+](=O)[O-])cc1NC(=O)CCc1ccccc1 | 5% | 7% | 10% | -12% | -1% | -24
Cc1cc(C)c(NC(=O)c2sc3nc(C)[nH]c(=O)c3c2C)c(C)c1 | 7% | 12% | nt | 0% | 1% | nt
O=C(C=Cc1ccc(Cl)s1)c1ccc(Cl)s1 | nt | nt | 79% | nt | nt | 19
O=C(/C=C/C=C/c1ccc2c(c1)OCO2)N1CCCCC1 | -4% | ? | 8.9µM* | ? | 2% | -10
COc1ccc(S(=O)(=O)N2CCCC(C(=O)NCC3CCCO3)C2)cc1C (stereo not given) | 8% | 1% | -8% | 14% | 4% | 6
COc1ccccc1CNC(=O)CSc1cc(C)[nH]c(=O)n1 | nt | nt | 1% | nt | nt | nt
COc1cccc(-n2nnnc2SCC(=O)Nc2ccccc2OC)c1 | 4% | 0% | -33% | 2% | nt | -17
Cc1c(-c2ccccc2)oc2c(C(=O)N3CCN(c4ccc([N+](=O)[O-])cc4)CC3)cccc2c1=O | 19% | 3.3µM* | -35% | -1% | -18% | -28
COc1ccc(-n2nc(C(=O)NCC(=O)NCCc3ccc(OC)c(OC)c3)c3ccccc3c2=O)cc1 | 34% | 16µM* | 25% | -19% | -5% | 3
NC(=S)NN=C1c2cc(OCCN3CCOCC3)ccc2-c2ccc(OCCN3CCOCC3)cc21 | 1.3µM* | ? | -89% | 3.2µM* | 5% | -4
O[C@@H]1CN(C2CCCCC2)CC[C@H]1N1CCN(CCc2ccccc2)CC1 | -16%[1.91 µM] | -4% | 11% | -4% | ? | -19
CC(=O)c1c(C)n(CC(=O)NCc2ccco2)c2ccccc12 | 30% | ? | 0% | -4% | -2% | 6
CCc1nnc(NC(=O)CSc2nc(-c3ccccc3)c(-c3ccccc3)o2)s1 | ? | -1% | -7% | ? | 11% | 2
O=C(O)c1ccc(N/N=C/c2c[nH]c3ccccc23)cc1 | 0.035µM* | ? | -74% | 0.32µM* | -13% | 11
OCCNc1c2ccccc2nc2c(F)c(F)c(F)c(F)c12 | 10µM* | ? | -57% | 7.9µM* | ? | -13
O=c1c(-c2ccc(O)cc2)coc2cc(O[C@@H]3O[C@H](CO)[C@H](O)[C@H](O)[C@H]3O)ccc12 | 8% | nt | nt | 29% | nt | nt
Cc1cc(C)n(CCc2nc(-c3ccc(C)o3)cs2)n1 | ? | 17% | 42% | 11µM* | -15% | 2
Cc1ccc(S(=O)(=O)Nc2ccccc2-c2nc3ccccc3[nH]c2=O)cc1 | nt | -16% | -33% | nt | -8% | 17
COc1ccc(/C=N/NC(=O)c2nc(-c3ccccc3)cc(-c3ccccc3)n2)cc1O | 41%[10 µM] | 6.5µM* | -30% | -15% | 26% | -1
CC(=O)Nc1ccc(S(=O)(=O)N(C)c2ccc(OCC(=O)OCC(=O)Nc3ccc(OC(F)F)cc3)cc2)cc1 | 14% | 10% | 8% | 6% | -2% | 3
COc1cccc(/C=C2\SC(=S)N(CCCC(=O)N(CCO)c3ccccc3)C2=O)c1 | 7.1µM* | ? | -91% | 2.5µM* | -6% | -6
CN(C)S(=O)(=O)N1CCN(C(=O)c2ccc3c(c2)OCO3)CC1 | -32% | -3% | 3% | 6% | 2% | 11
Cc1cccc(NC(=O)c2nc[nH]c2C(=O)N[C@@H](CC(C)C)C(=O)OCc2ccccc2)c1 | 3.5µM* | -27% | -41% | 10µM* | -3% | 6
COc1cccc(C(=O)Nc2nc3ccccc3s2)c1 | 13µM* | ? | ? | 14µM* | -11% | 3
SMILES | RORg inh | ELG1 repair inh | BRCA1 expr up | Gal4-VP16 FLuc | p53 reactivator | Giardia killer
COc1ccc(NC(=O)c2cc3cc(OC)ccc3oc2=N)cc1 | -11% | 7% | 29% | -17% | 0% | 19
COc1ccc(Nc2nc3nonc3nc2N2CCCCC2)cc1 | ? | 21µM* | -10% | 4% | -1% | -14
CC(C)CN1C(=O)c2ccc(C(=O)Nc3ccccn3)cc2C1=O | -19% | ? | 15% | 13% | ? | ?
Cc1ccsc1C1CC(=O)Nc2ccccc2S1 (stereo not given) | 15% | 11% | -31% | 5% | -5% | 11
O=C(Nc1ccc([N+](=O)[O-])cc1)c1nc[nH]c1C(=O)NC1CCCCC1 | 1.6µM* | ? | -19% | 3.5µM* | 2% | -2
CC(C)C(=O)N1CCN(c2nc3ccc(Cl)cc3s2)CC1 | ? | ? | 5µM* | 3% | 6% | 3
CC[C@H]1c2[nH]c3ccccc3c2C[C@H]2C(=O)N(c3ccc(F)cc3)C(=O)N21 | nt | 7.3µM* | -5% | nt | -1% | ?
COc1ccc(NC(=O)CS(=O)c2ccc(Cl)c(Cl)c2)cc1 (stereo not given) | -3% | -1% | -2% | 1% | -13% | -12
Cc1[nH]c(-c2ccccn2)nc(=S)c1Cl | 10µM* | ? | 16% | ? | -2% | 33
O=C(NC(=S)NC1CCCCC1)c1ccccc1 | 5µM* | ? | ? | 7.1µM* | ? | -5
COC1=C(c2ccccc2)C(=O)c2ccccc2C1=O | -16% | -11% | -74% | -18% | 5% | 37
O=C(CSc1nc2ccc(Nc3nc(N4CCOCC4)nc(N4CCOCC4)n3)cc2s1)Nc1ccccc1F | -33% | 2.6µM* | 3% | -24% | 0% | 15
COc1cccc(C2=N/C(=C\N(C)C)C(=O)O2)c1 | 6% | ? | 11µM* | -11% | 8% | 6
CC(C)CC(NC(=O)C(NC(=O)C(Cc1ccc(OCc2ccccc2)cc1)NC(=O)OC(C)(C)C)C(C)C)C(N)=O (stereo not given) | ? | 14% | -16% | 13µM* | 4% | 1
COc1cc(NC(=O)c2csc(N)n2)cc(C(=O)Nc2cccc(C(F)(F)F)c2)c1 | 6% | 23µM* | -55% | 9% | 8% | -29
CCC1CCc2nc3sc(C(=O)Nc4ccc(F)c(Cl)c4)c(N)c3cc2C1 (stereo not given) | nt | nt | 1% | nt | nt | nt
CCNC(=S)N/N=C/c1ccc(C#N)cc1 | 7.1µM* | ? | -8% | 18µM* | -3% | -1
CCCCNC(=S)NNC(=O)CCn1nc(C)c(Br)c1C | 0.63µM* | -10% | 0% | 2.8µM* | 14% | -6
CC(C)=NN/C(N)=N/C(=S)Nc1ccc(C)cc1 | ? | ? | 1% | 3% | ? | 4
Cc1ccc2nc(NCc3ccccc3)c(C=NCc3ccccc3)c(=O)n2c1 | 47% | ? | 13µM* | 7% | 15% | 30
COc1ccc([C@H]2CC(=O)C=C(c3cccc(Cl)c3)C2)cc1 | nt | ? | 11% | nt | -2% | 0

Compound activity as filed in PubChem BioAssay.
